Measurements published in PubChem BioAssay (NCATS).
Results filed as inconclusive are left out. The list shows a part of the results. Entries that show only a call come without a potency. The source made the active and inactive calls. Unless noted, calls come from the whole dose curve; as a rule, active = well fitted curve in the direction sought with a large enough effect; inconclusive = small, poorly fitted or top-dose-only effect, or another doubt; inactive = no such curve, though single readings can be large; an effect the other way counts as inactive or inconclusive.

Experiments:
[1] = Cytometric Cell-Based qHTS for Inhibitors of the mTORC1 Signaling Pathway in MEF (Tsc2-/-, p53-/-) Cells (AID 2660);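 note: Tsc2 and p53 null MEFs carrying empty vector with compound for 24 h; percent of cells above a phospho-rpS6 to PI ratio cutoff in each well; series mostly up to about 38 µM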
In short: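 Cells are plated, treated with compound for 24 hrs at 37 degree Celsius, then fixed, blocked and immunostained for phospho-rpS6 Ser235/236. Propidium iodide counterstain follows. Per-well % positive cells is derived from the PI-normalized phospho-S6 signal.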

[2] = High Content Imaging Cell-Based qHTS for Inhibitors of the mTORC1 Signaling Pathway in MEF (Tsc2-/-, p53-/-) Cells (AID 2666);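 note: percent of cells scored positive for phospho-rpS6 Ser235/236 immunostaining by imaging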
In short: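 MEF Tsc2-/- p53-/- (empty vector), DMEM/10% FBS; cpd 24 h 37 °C; PFA fix, Alexa-488 p-rpS6 S235/236 Ab, Hoechst; imaged; rapamycin-defined inhibition; % positive cells/well.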

[3] = High Content Imaging Cell-Based qHTS for Inhibitors of the mTORC1 Signaling Pathway in MEF Cells (AID 2667);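 note: Tsc2-/- p53-/- MEFs stably re-expressing wild-type Tsc2 exposed 24 h; series mostly up to about 38 µM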
In short: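 Read-out is the share of phospho-rpS6-positive cells per well, from Hoechst-normalized Alexa-488 Ser235/236 staining imaged on IN Cell. Cells: WT Tsc2-expressing Tsc2-/-, p53-/- MEFs exposed to compound for 24 hrs.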

[4] = Cytometry Cell-Based qHTS for Inhibitors of the mTORC1 Signaling Pathway in MEF cells (AID 2668);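 note: Tsc2-/- p53-/- mouse embryonic fibroblasts stably re-expressing wild-type Tsc2; percent cells positive for phospho-rpS6 Ser235/236 relative to propidium iodide stain; series mostly up to about 38 µM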
In short: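 Tsc2-/-, p53-/- MEFs re-expressing WT Tsc2; cpd 24 hrs, 37 degree Celsius; PFA fix, Alexa-488 p-rpS6 (Ser235/236) Ab 2 hrs RT, PI counterstain; Acumen 488nm scan; p-S6/PI ratio → % positive cells; PI count = viability.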

[5] = Validation screen for small molecules that induce DNA re-replication in MCF 10A normal breast cells (AID 463097); note: nearly all actives have a fitted effect of over 60% in size
In short: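 Image-based qHTS: normal breast cells are incubated with compound for 48 hr, stained with Hoechst, and scanned for total nuclear fluorescence. Compounds raising the fraction of nuclei with elevated DNA content count as re-replication inducers.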

[6] = target: Ubiquitin carboxyl-terminal hydrolase 2 (Homo sapiens) (UniProt O75604); experiment: qHTS Validation Assay for Inhibitors of Ubiquitin-specific Protease USP2a Using CHOP2 as the Reporter (AID 463106)
In short: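 Fluorescence read-out at Ex 485nm/Em 531nm after 60min RT, following addition of 25nM Ub-CHOP2 plus 25nM reporter substrate to USP2 core (10nM) pretreated 30min with compound. Data normalized to NEM full inhibition; concentration-response curves fitted.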

[7] = target: DNA polymerase III PolC-type (Bacillus subtilis (strain 168)) (UniProt P13267); experiment: qHTS Validation Assay for the Inhibitors of DNA Replication in Gram-Positive Bacteria (AID 485295);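 note: reconstituted holoenzyme with PolC plus beta clamp SSB and primase; PicoGreen fluorescence of double-stranded DNA made on primed circular M13 template; series mostly up to about 57 µM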
Chain of DNA polymerase III PolC-type (Bacillus subtilis (strain 168)) (P13267 whole entry, looked up): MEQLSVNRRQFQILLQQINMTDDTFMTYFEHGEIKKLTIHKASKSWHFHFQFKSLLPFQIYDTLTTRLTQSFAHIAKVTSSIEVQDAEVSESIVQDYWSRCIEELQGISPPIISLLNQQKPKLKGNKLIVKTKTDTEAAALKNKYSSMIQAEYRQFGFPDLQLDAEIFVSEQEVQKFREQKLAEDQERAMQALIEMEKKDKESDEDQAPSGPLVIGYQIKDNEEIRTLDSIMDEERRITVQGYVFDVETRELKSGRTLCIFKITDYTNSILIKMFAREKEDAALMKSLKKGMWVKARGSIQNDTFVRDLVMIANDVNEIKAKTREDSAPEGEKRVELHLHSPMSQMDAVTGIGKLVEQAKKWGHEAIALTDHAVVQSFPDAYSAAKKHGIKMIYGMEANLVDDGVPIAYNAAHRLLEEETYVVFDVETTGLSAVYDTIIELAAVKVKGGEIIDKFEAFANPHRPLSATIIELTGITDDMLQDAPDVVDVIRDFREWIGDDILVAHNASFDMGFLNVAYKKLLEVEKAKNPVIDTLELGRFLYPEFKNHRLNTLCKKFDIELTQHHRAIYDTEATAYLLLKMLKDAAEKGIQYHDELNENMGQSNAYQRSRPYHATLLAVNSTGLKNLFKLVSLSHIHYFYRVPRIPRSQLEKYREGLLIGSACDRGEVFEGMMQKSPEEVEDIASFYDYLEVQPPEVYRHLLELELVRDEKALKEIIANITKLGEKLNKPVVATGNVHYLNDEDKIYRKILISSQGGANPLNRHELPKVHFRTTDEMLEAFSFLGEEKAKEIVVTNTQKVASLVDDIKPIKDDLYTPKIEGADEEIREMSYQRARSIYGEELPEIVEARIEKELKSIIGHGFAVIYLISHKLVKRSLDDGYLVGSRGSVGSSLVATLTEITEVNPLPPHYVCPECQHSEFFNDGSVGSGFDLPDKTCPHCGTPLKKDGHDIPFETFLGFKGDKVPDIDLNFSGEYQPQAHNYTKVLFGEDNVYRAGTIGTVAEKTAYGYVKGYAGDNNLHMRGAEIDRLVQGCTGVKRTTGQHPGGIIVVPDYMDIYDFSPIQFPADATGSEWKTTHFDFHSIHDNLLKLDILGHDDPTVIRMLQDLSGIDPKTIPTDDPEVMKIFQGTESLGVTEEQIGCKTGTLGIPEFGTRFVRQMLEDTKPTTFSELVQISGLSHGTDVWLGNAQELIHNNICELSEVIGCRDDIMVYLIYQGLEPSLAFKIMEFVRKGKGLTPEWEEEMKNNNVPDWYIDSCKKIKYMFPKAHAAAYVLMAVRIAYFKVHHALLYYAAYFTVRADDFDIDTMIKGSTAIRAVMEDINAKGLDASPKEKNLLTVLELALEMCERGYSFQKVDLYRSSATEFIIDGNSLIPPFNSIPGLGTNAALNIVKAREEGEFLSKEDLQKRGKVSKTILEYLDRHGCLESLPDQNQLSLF
In short: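 First, compound is mixed with the reconstituted replication complex and held at room temperature. Next, circular single-stranded M13Gori with nucleotides starts synthesis. Finally, PicoGreen in EDTA halts the reaction and stains double-stranded product for fluorescence reading.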

[8] = target: Tumor susceptibility gene 101 protein (Homo sapiens) (UniProt Q99816); experiment: qHTS Validation Assay for Iinhibitors of HIV-1 Budding by Blocking the Interaction of PTAP/TSG101 (AID 485342; calls by dose curve)
Chain of Tumor susceptibility gene 101 protein (Homo sapiens) (Q99816 whole entry, looked up, the tested form may be a part): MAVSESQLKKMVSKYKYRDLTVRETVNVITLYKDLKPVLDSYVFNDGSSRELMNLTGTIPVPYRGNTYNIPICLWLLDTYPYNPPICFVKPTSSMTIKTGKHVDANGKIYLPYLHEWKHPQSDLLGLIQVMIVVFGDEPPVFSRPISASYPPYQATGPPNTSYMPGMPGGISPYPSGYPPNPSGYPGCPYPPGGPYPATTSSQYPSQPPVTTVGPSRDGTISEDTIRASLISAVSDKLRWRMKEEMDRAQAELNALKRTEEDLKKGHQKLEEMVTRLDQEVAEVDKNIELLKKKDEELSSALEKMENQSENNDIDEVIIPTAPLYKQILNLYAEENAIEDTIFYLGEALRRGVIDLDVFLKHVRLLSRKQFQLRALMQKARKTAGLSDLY
In short: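 Binding of a FITC-tagged PTAP-motif peptide (50 nM) to the Tsg101 binding domain (10 uM) is monitored by fluorescence polarization. Compounds are pin-delivered before peptide addition, and incubation runs 20 min at room temperature.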

[9] = qHTS Validation Assay to Find Inhibitors of Chronic Active B-Cell Receptor Signaling (AID 485345; active = well fitted curve in the direction sought with a large enough effect in the main read-out, with a control signal flat, not every such curve was filed as active)
In short: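 TMD8 ABC-DLBCL cells stably carrying doxycycline-inducible IkappaBalpha–green luciferase fusion plus unfused red luciferase; compounds 46 uM to 3 nM, 4 h at 37C with doxycycline. Corrected green/red luminescence ratio normalized to 10 uM MG-132 and basal cell wells; curves fitted.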

[10] = target: Beta-2 adrenergic receptor (Homo sapiens) (UniProt P07550); experiment: qHTS validation assay of beta-arrestin-biased ligands of beta2-adrenergic receptor (AID 485366)
In short: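 Compound series up to 46 microM applied to beta2-AR/beta-arrestin Tango cells, 18 hr, 37 degrees C, 5% CO2. Read-out: tTA-driven luciferase luminescence, converted to %Activity; concentration-response curves assigned curve classes.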

[11] = target: ATP-dependent 6-phosphofructokinase (Trypanosoma brucei brucei) (UniProt O15648); experiment: qHTS Validation Assay to Find Inhibitors of T. brucei phosphofructokinase (AID 485368)
Chain of ATP-dependent 6-phosphofructokinase (Trypanosoma brucei brucei) (O15648 whole entry, looked up): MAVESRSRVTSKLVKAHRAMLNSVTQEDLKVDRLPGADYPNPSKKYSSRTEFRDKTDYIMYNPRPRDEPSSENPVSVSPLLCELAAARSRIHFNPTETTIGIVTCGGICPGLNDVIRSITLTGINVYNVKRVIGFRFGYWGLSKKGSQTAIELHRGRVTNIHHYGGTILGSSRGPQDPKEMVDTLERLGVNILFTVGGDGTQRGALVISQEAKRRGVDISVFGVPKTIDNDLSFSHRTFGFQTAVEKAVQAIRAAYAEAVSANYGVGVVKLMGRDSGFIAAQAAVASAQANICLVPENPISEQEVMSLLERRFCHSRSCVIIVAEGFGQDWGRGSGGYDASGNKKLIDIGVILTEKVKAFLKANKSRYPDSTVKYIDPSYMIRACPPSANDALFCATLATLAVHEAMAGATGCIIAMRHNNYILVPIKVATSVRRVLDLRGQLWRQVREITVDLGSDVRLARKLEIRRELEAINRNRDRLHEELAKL
In short: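 qHTS format, up to 57 uM. PFK 1.25 nM; F6P 0.5 mM; ATP 0.1 mM; 5 mM MgCl2, 0.01% Tween20, 0.1% BSA; 0.1 M TEA pH 8.0; 45 min RT; ADP-Glo readout; no-enzyme control = full inhibition.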

[12] = Quantitative high throughput screen for delayed death inhibitors of the malarial parasite plastid, 96 hour incubation (AID 488745); note: nearly all actives have a fitted effect of over 70% in size; note: potency is the fitted concentration of half-maximal effect
In short: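 Readout is firefly luciferase luminescence from an integrated reporter in P. falciparum; lower signal marks inhibited growth. Cultures at 2% hematocrit and 0.1% parasitemia were treated with compound across two generations (96 h, 37 C, 5% CO2).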

[13] = target: Thioredoxin reductase 1, cytoplasmic (Rattus norvegicus) (UniProt O89049); experiment: qHTS Assay for Substrates of Mammalian Selenoprotein Thioredoxin Reductase 1 (TrxR1) (AID 488772);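 note: series mostly up to about 57 µM; a drop in NADPH fluorescence below the no-compound background marks a TrxR1 substrate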
Chain of Thioredoxin reductase 1, cytoplasmic (Rattus norvegicus) (O89049 whole entry, looked up): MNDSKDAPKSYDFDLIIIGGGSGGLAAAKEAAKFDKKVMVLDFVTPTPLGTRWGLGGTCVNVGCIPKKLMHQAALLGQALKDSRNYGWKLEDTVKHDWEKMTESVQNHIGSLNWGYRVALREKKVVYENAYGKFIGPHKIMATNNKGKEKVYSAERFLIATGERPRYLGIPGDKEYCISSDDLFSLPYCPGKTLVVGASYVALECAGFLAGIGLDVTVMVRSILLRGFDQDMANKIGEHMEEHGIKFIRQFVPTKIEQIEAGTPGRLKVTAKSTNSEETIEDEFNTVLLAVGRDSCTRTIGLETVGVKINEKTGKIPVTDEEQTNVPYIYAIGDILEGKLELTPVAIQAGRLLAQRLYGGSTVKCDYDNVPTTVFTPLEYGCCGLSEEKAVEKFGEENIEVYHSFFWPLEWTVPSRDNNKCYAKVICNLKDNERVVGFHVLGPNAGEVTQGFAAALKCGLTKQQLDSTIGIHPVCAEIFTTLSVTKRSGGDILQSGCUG
In short: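 In this dual-purpose format, potential substrates are identified from the first fluorescence read after selenite addition, not from the 8-minute delta. Rat enzyme is preincubated with NADPH and then with compound at ~22 deg C.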

[14] = target: M-phase phosphoprotein 8 (Homo sapiens) (UniProt Q99549); experiment: qHTS Validation Assay for Inhibitors for MPP8 Chromodomain Interactions with Methylated Histone Tails (AID 488949);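 note: 50 nM MPP8 with 50 nM peptide preformed then compounds added for 30 min; AlphaScreen signal from MPP8 chromodomain bound to biotinylated H3K9me3 peptide; top concentration of the series differs between compounds; nearly all actives have a fitted effect of over 55% in size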
Chain of M-phase phosphoprotein 8 (Homo sapiens) (Q99549 whole entry, looked up): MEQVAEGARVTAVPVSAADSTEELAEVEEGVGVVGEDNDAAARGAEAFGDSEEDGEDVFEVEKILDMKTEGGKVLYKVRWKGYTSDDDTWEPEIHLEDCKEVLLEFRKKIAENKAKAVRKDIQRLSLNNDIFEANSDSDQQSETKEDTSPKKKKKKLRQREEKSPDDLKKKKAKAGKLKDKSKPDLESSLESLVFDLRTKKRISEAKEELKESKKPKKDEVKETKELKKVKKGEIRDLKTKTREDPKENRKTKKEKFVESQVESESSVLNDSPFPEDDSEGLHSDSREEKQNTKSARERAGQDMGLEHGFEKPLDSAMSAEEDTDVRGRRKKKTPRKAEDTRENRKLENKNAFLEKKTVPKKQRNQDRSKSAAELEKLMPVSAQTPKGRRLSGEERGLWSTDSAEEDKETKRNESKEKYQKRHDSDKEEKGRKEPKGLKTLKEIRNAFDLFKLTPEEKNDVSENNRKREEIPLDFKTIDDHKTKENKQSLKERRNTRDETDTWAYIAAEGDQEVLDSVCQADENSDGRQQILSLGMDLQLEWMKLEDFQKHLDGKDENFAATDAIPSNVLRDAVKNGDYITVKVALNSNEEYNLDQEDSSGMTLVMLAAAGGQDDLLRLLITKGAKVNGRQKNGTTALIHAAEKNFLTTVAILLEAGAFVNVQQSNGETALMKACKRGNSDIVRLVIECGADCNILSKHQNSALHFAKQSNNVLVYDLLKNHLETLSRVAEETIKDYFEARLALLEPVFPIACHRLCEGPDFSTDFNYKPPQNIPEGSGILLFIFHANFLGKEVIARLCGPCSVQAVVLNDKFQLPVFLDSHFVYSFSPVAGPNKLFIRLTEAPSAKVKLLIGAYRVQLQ
In short: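 50 nM MPP8 + 50 nM b-H3K9me3 peptide, PBS pH 7.4/0.01% Tween-20, 30 min RT; + cpd 30 min RT; + AlphaScreen donor/Ni-chelate acceptor beads 10 ug/mL final, 30 min dark; luminescence read.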

[15] = target: Chromobox protein homolog 1 (Homo sapiens) (UniProt P83916); experiment: qHTS Validation Assay for Inhibitors of HP1-beta Chromodomain Interactions with Methylated Histone Tails (AID 488953);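 note: loss of AlphaScreen luminescence from HP1-beta binding biotinylated H3K9me3 peptide; series mostly up to about 110 µM; nearly all actives have a fitted effect of over 50% in size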
Chain of Chromobox protein homolog 1 (Homo sapiens) (P83916 whole entry, looked up): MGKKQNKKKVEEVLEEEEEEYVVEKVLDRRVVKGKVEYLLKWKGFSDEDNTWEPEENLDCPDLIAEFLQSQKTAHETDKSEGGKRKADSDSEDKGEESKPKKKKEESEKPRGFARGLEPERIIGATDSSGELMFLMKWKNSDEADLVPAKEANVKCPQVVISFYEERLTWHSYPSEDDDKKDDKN
In short: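 Disruption of preformed HP1-beta:H3K9me3 peptide complexes (both 50 nM, PBS pH 7.4 with 0.01% Tween-20) is measured by AlphaScreen after 30 min compound exposure at room temperature, using streptavidin donor and nickel chelate acceptor beads at 10 ug/mL final.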

[16] = target: Methanococcus maripaludis chaperonin (MmCpn) (UniProt Q6LX38); experiment: High-Throughput Screening for Modulators of Cytosolic Chaperonin Activity: MmCpn Primary Screen (AID 488978);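 note: 50 nM MmCpn enzyme hydrolysing 30 µM ATP at 37 °C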
Chain of Methanococcus maripaludis chaperonin (MmCpn) (Q6LX38 1-543): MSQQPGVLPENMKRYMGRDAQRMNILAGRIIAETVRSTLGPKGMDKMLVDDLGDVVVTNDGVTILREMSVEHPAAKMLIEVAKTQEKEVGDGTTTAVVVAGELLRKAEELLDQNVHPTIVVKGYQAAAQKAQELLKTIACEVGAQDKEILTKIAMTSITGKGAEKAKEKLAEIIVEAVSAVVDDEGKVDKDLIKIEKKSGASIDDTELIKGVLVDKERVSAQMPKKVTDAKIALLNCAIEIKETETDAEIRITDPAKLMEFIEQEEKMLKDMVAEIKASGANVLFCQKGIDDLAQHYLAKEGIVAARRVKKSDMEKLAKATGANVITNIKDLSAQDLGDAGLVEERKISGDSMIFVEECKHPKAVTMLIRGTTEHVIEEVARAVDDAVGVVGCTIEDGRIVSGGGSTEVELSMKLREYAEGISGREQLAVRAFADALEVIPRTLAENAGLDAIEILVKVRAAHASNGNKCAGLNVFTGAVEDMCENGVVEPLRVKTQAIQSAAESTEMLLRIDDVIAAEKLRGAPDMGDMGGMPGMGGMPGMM
In short: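 Steps: chaperonin 50 nM final; add compound, 5 min RT; start with ATP, 30 uM final; hold 10 min at 37C; add ADP Transcreener HTRF reagent, 5 min; read ex 320, em 590 and 665 nm.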

[17] = Quantitative high throughput screen for delayed death inhibitors of the malarial parasite plastid, 48 hour incubation (AID 488752); note: nearly all actives have a fitted effect of over 65% in size
In short: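 First, compound was pinned into RPMI 1640 medium containing 0.5% Albumax. Next, reporter-parasite-infected erythrocytes were added to 2% hematocrit and 0.1% parasitemia. After 48 h at 37 C under 5% CO2, luciferase detection reagent was added and luminescence read.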

[18] = target: Thioredoxin reductase 1, cytoplasmic (Rattus norvegicus) (UniProt O89049); experiment: qHTS Assay for Inhibitors of Mammalian Selenoprotein Thioredoxin Reductase 1 (TrxR1) (AID 488773); conditions: Potency: inhibition;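 note: drop in NADPH fluorescence over an 8 min run after selenite addition; series mostly up to about 57 µM; nearly all actives have a fitted effect of over 40% in size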
In short: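 Inhibition is scored from the loss of NADPH fluorescence between first and last reads of an 8-min kinetic run. Selenite (400 uM) was the substrate, added after 15 min compound preincubation at room temperature.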

[19] = target: Flap endonuclease 1 (Homo sapiens) (UniProt P39748); experiment: qHTS Validation Assay for the Inhibitors of Human Flap endonuclease 1 (FEN1) (AID 488816)
Chain of Flap endonuclease 1 (Homo sapiens) (P39748 whole entry, looked up): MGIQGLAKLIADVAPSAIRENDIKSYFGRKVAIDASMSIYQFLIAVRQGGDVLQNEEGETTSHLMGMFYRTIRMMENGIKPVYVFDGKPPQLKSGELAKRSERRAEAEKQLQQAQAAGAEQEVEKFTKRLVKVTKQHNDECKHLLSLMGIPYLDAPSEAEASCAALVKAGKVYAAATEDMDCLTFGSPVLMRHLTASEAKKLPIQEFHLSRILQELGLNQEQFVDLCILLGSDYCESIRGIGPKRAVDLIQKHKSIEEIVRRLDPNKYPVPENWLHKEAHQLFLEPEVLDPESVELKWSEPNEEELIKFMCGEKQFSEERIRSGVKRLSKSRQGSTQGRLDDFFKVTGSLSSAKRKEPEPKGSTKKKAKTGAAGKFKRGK
In short: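 Enzyme reagent 10 nM; cpds pinned; 15 min RT preinc.; substrate 50 nM final; reads t=0 and 15 min; no-enzyme buffer wells as neg. control; normalized data, 4-parameter Hill fit.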

[20] = target: DNA repair nuclease/redox regulator APEX1 (Homo sapiens) (UniProt P27695); experiment: Confirmation qHTS Assay for Inhibitors of the Human Apurinic/apyrimidinic Endonuclease 1 (APE1) (AID 2572);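 note: fluorescence gain from purified APE1 cutting a TAMRA/BHQ-2 THF abasic duplex; nearly all actives have a fitted effect of over 30% in size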
In short: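 Cleavage of a tetrahydrofuran abasic site in a 50 nM (final) TAMRA/BHQ-2 duplex was tracked by rising fluorescence, measured in kinetic mode; reaction progress computed from the first-to-third read difference.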

Compound	outcome [1]	Potency [2]	Potency [3]	Potency [4]	Potency [5]	Potency [6]	Potency [7]	outcome [8]	outcome [9]	outcome [10]	Potency [11]	Potency [12]	outcome [13]	Potency [14]	Potency [15]	outcome [16]	Potency [17]	Potency [18]	Potency [19]	outcome [20]
COc1ccc(CCN(C)CCc2ccc(OC)c(OC)c2)cc1OC	inactive	inactive	inactive	inactive	inactive	inactive	inactive	inactive	inactive	inactive	inactive	inactive	inactive	inactive	inactive	inactive	–	–	–	–
CC1=C(C(=O)O)N2C(=O)[C@@H](NC(=O)C(N)C3=CCC=CC3)[C@H]2SC1 (some centres not stated)	inactive	inactive	inactive	inactive	inactive	inactive	inactive	inactive	inactive	inactive	inactive	inactive	inactive	inactive	inactive	inactive	inactive	inactive	–	–
Cn1cc(C(=O)OCC2CCN(CCNS(C)(=O)=O)CC2)c2ccccc21	inactive	inactive	inactive	inactive	inactive	inactive	inactive	inactive	inactive	inactive	–	inactive	inactive	–	inactive	inactive	inactive	inactive	inactive	–
CC(=O)N[C@@H](Cc1c[nH]c2ccccc12)C(=O)OCc1cc(C(F)(F)F)cc(C(F)(F)F)c1	inactive	inactive	inactive	inactive	inactive	inactive	inactive	inactive	inactive	inactive	inactive	inactive	inactive	inactive	–	inactive	–	–	inactive	–
NCCCCN=C(N)N	inactive	inactive	inactive	inactive	inactive	inactive	inactive	inactive	inactive	inactive	inactive	inactive	inactive	inactive	–	inactive	inactive	inactive	inactive	–
COc1cc(CNC(=O)CCCCCCC(C)C)ccc1O	inactive	inactive	inactive	inactive	inactive	inactive	inactive	inactive	inactive	inactive	inactive	inactive	inactive	inactive	inactive	inactive	–	–	inactive	–
CSC(=N)N	inactive	inactive	inactive	inactive	inactive	inactive	inactive	inactive	inactive	inactive	inactive	inactive	inactive	inactive	–	inactive	inactive	inactive	–	–
COC1(C2=NCCN2)COc2ccccc2O1 (configuration not stated)	inactive	inactive	inactive	inactive	inactive	inactive	inactive	inactive	inactive	inactive	–	inactive	inactive	inactive	–	inactive	inactive	inactive	inactive	–
COC(=O)C1=C(C)NC(C)=C([N+](=O)[O-])C1c1ccccc1C(F)(F)F (configuration not stated)	inactive	inactive	inactive	inactive	inactive	inactive	inactive	inactive	inactive	inactive	inactive	–	inactive	inactive	–	inactive	–	inactive	–	–
CCN(CC)CCOC(=O)c1cc(Cl)c(N)cc1OC	inactive	inactive	inactive	inactive	inactive	inactive	inactive	inactive	inactive	inactive	–	inactive	inactive	inactive	inactive	inactive	inactive	inactive	inactive	–
NC1CCN(O)C1=O (configuration not stated)	inactive	inactive	inactive	inactive	inactive	inactive	inactive	inactive	inactive	inactive	–	inactive	inactive	inactive	inactive	inactive	inactive	inactive	inactive	inactive
CC(N)(Cc1ccc(O)cc1)C(=O)O (configuration not stated)	inactive	inactive	inactive	inactive	inactive	inactive	inactive	inactive	inactive	inactive	inactive	inactive	–	inactive	–	inactive	–	–	inactive	–
Cc1cc2c(cc1Cl)N(C(=O)Nc1ccnc3ccccc13)CC2	inactive	inactive	inactive	inactive	inactive	inactive	inactive	inactive	inactive	inactive	–	inactive	inactive	inactive	inactive	–	inactive	inactive	inactive	–
O=C(O)/C=C/c1ccc(O)c(O)c1	inactive	inactive	inactive	inactive	inactive	inactive	inactive	inactive	inactive	inactive	inactive	–	inactive	inactive	inactive	inactive	inactive	inactive	inactive	–
COC(=O)C(C)(N)Cc1ccc(O)cc1 (configuration not stated)	inactive	inactive	inactive	inactive	inactive	inactive	inactive	inactive	inactive	inactive	inactive	–	inactive	inactive	–	inactive	inactive	inactive	inactive	–
CN1C2CCC1CC(OC(c1ccccc1)c1ccccc1)C2 (configuration not stated)	inactive	inactive	inactive	inactive	inactive	inactive	inactive	inactive	inactive	inactive	inactive	8.28 µM (active)	–	inactive	inactive	inactive	–	inactive	inactive	–
